NadD block: inhibitors of S. aureus NadD, primary screen, biochemical, colorimetric, uHTS. 360,000 tested, 0.78% active. purified NadD enzyme, colorimetric absorbance read-out. inhibition, % at 20 µM; in the data active means inhibition above about 26%
rCAG RNA binder: binders of r(CAG) RNA repeats, primary screen, biochemical, fluorescence; r(CAG) RNA repeat, TO-PRO-1 dye displacement fluorescence; 370,000 tested, 1.3% active; inhibition, % at 3 µM;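 active means inhibition above the plate cutoff, the mean of all test compounds on that plate plus 3 SD, cut at about 35% in these data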;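 further: 0% = DMSO alone and 100% = 100 µM mitoxantrone as full dye displacement; higher means more dye released from RNA so lower well fluorescence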
NR3A LBD binder: binders of NR3A ligand-binding domain, primary screen, biophysical, differential scanning fluorimetry, uHTS. AID 1259313, 2017. Glutamate receptor ionotropic, NMDA 3A (GRIN3A) ligand-binding domain. Tm shift relative to glycine control, % at 25 µM. NR3A LBD differential scanning fluorimetry, Tm shift; 0% = protein alone, 100% = glycine-bound protein. 340,000 tested, 2.5% active;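 active means melting temperature shift of at least 10% of the positive control shift, at one fixed dose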
FAS-TE inh: FAS thioesterase domain inhibitors, primary screen, biochemical, fluorescence intensity, uHTS. AID 602261, 2012. recombinant FAS-TE, OMFH fluorogenic substrate, fluorescence endpoint. Fatty acid synthase (Homo sapiens), P49327. inhibition, % at 15 µM. 360,000 tested, 0.67% active;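 active means compounds whose normalised, plate-corrected inhibition of enzyme fluorescence in the single-dose primary screen is 50% or more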;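 further: 0% = DMSO with enzyme and 100% = substrate without enzyme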
Starred values were filed as active, the others as inactive; nt = no result shown. Hits are enriched below; roughly 4.3% of the tested compounds scored in any of these assays.

SMILES	NadD block	rCAG RNA binder	NR3A LBD binder	FAS-TE inh
Cc1ccc(C)c(NC(=O)C2CCCN2S(=O)(=O)c2cccnc2)c1 (centres undefined)	nt	-1.2	nt	nt
CCNS(=O)(=O)c1ccc(NC(=O)Nc2ccc3c(c2)OCO3)cc1	-7.9	6.5	24.6*	-0.3
O/C=c1\ccc2cccc3nc(C(F)(F)F)nc1c23	33.5*	-84.7	-2.7	-122.9
COc1cc(/C=C2/SC(=S)N(Cc3ccccc3)C2=O)ccc1OS(C)(=O)=O	0.6	3.6	-0.3	16.8
CC(=O)Nc1ccc(OCc2cn(CC(=O)c3ccc(O)cc3)nn2)cc1	32.2*	3.4	nt	-5.4
Nc1[nH]c2cc(Cl)ccc2c1C(=O)NCCc1ccc(Cl)cc1	nt	8.3	nt	nt
CCOC(=O)c1ccccc1NC(=O)Nc1ccc(OC)c(OC)c1	-3.9	-2.8	0.5	-7.3
CCCC[C@@H]1C(=O)N2N=Cc3ccccc3[C@H]2N2N=Cc3ccccc3[C@@H]12	nt	-1.5	nt	nt
COc1ccc(Cl)cc1-c1nc(-c2ccc(NC(=O)c3cccs3)cc2)no1	11.2	nt	35.2*	11.8
CC(C)(C)OC(=O)N1CCC[C@H]1C(=O)N/N=C/c1cccc2cccnc12	-0.7	-6.2	13.9*	-2.9
Cn1nnc2cc(C(=O)Nc3ccc4ccccc4c3)ccc21	1.5	3.5	21.0*	-5.5
Cc1cc(C)c(S(=O)(=O)/N=C2/C=C(SCC(=O)O)C(=O)c3ccccc32)cc1C	48.2*	nt	-15.7	5.9
CCCCOC(=O)c1ccc(NC(=O)Nc2ccc(OC)c(OC)c2)cc1	-12.6	10.4	19.0*	18.3
C#CCN1CC(N(C)CCCO)CS1(=O)=O (centres undefined)	nt	2.8	nt	nt
O=C(Nc1ccc(Cl)cc1)N[C@@H]1c2c(ccc3ccccc23)OC[C@@H]1CO	1.9	4.3	25.7*	21.4
O=C(N[C@H](Cc1ccccc1)C(=O)N1CCN(Cc2ccccn2)CC1)[C@H]1O[C@@H](n2ccc(=O)[nH]c2=O)[C@H](O)[C@@H]1O	nt	3.0	nt	nt
Cc1onc(-c2ccccc2)c1C(=O)N1CCN(C(=O)C(=O)c2cccc(C(F)(F)F)c2)CC1	nt	-1.1	nt	nt
Cc1ccc(NC(=S)Nc2ccc(OC(F)F)c(Cl)c2)cc1F	-10.8	0.9	32.0*	23.8
COc1ccc(NC(=O)CSc2cc(C)nc3c(-c4ccccc4)cnn23)cc1	3.6	-0.9	64.1*	0.3
O=C(NCc1cccnc1)c1cc(-c2ccccc2)on1	1.3	-3.2	10.5*	-4.7
CCCC(=O)Nc1cccc(NC(=O)Cc2ccc(Cl)cc2)c1	-0.5	2.1	nt	-4.3
Cn1c(SCC(=O)NC2(C#N)CCCCC2)nnc1-c1cccnc1	1.8	1.2	17.4*	-6.9
COc1cc(/C=C2/C(=N)N3N=C(C(C)C)SC3=NC2=O)ccc1OS(=O)(=O)c1ccccc1	5.0	34.2	-14.2	0.9
OCCN1CCN(CC(O)COCc2ccc3c(c2)OCO3)CC1 (centres undefined)	-1.7	-1.7	10.7*	1.9
O=C(NCc1ccccc1)c1ccc2nnsc2c1	-0.5	-1.8	-1.5	0.7
SMILES	NadD block	rCAG RNA binder	NR3A LBD binder	FAS-TE inh
Cc1cc(NC(=O)Nc2cccc(F)c2)n(-c2ccccc2)n1	nt	6.5	nt	nt
O[C@@H]1C[C@H](c2ccc(Cl)cc2)N(CC2CCCCC2)C[C@H]1n1cc(C2CC2)nn1	-1.3	3.2	nt	2.9
COc1ccc2c(c1)c(CC(=O)Nc1nnc(C3CC3)s1)c(C)n2C(=O)c1ccc(Cl)cc1	22.2	7.8	-4.2	-1.1
O=C(Nc1ccccc1[N+](=O)[O-])NC1CCCCN(Cc2ccc(Cl)cc2)C1=O (centres undefined)	nt	4.2	nt	nt
Cc1c(C(=O)NN)[nH]c2ccc([N+](=O)[O-])cc12	-2.9	17.6	4.7	-0.2
Fc1ccc(NC(=S)Nc2ccc(Br)cc2)cc1	3.6	5.2	15.0*	8.9
O=C(O)c1ccc(N=Cc2c(O)ccc3ccccc23)cc1	-4.5	0.3	0.3	-3.4
O=C(N/N=C/c1c(O)ccc2ccccc12)Nc1ccccc1	nt	11.7	39.4*	nt
Cc1ccc(S(=O)(=O)/N=C2/NC(=O)/C(=C\c3cc(Br)cc(Br)c3O)S2)cc1	40.6*	nt	6.3	-12.1
O=C(N/N=C/c1ccco1)Nc1ccccc1	-3.2	1.1	2.5	-3.8
Cc1ccc(-c2nn(-c3ccccc3)cc2/C=N/NC(=O)CSc2nnc(C)n2-c2ccccc2)cc1	27.3	9.6	-1.3	22.8
CC(C)c1ccc(NC(=S)NCCc2c[nH]c3ccccc23)cc1	-2.4	6.5	30.6*	16.7

High-throughput results as filed in PubChem.
